This is an account of results in PubChem BioAssay (NCI).

Values joined by “and” are separate entries in the source; they are usually repeats but may differ in a detail not shown here. Identical values can stand only once. About 83,000 compounds went through this panel and 20% of them were active in at least one assay; those are over-represented in the sample as a whole.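 Interpretation: 100, growth as untreated; towards 0, rising growth inhibition; 0, no net growth; 0 to -100, cell death. Compounds scoring below 10 were considered active.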 Unmarked numbers belong to inactive results. Active and inactive are the calls of the source.

In this assay the test system is HL-60(TB) leukemia. The assay is described as follows: NCI-60 one-dose screen, 48 h (100 = growth as untreated, 0 = no growth, -100 = all killed). As to conditions: 10 µM unless noted.
Take `CN(C)Cc1ccc[nH]1`: the growth is 109%.

For `O=C1Nc2ccc(Br)cc2/C1=N/c1nc(-c2ccccc2)cs1`, the growth is 73.1%.

Consider `C[n+]1c2ccccc2c(NC2CCNCC2)c2[nH]c3ccccc3c21`, for which the growth is 61.4%.

Turning to `COc1ccc(C/C(C)=C(/c2ccc(OCCN3CCCCC3)cc2)c2ccc(OC(=O)NCc3ccccc3)cc2)cc1`, the growth is -75.1% (active).

For the molecule `COc1ccc(C2C(C#N)=C(N)Oc3n[nH]c(-c4cccs4)c32)cc1I` (stereo not given), the growth is 54.2%.

For `COc1ccc2c(c1)c1nc3cc(C)c(C)cc3nc1n2CCN(C)C`, the growth was -26.4% (active).

Regarding `CC(C)N(Cc1ccc(CN(C(=O)CCl)C(C)C)cc1)C(=O)CCl`, the growth is -46% (active).

As for `CN(C)c1ccc(/C=C/C(=O)c2ccc(-n3cc(CN4CCN(c5cc6c(cc5F)c(=O)c(C(=O)O)cn6C5CC5)CC4)nn3)cc2)cc1`, the growth is 84.6%.

As for `c1ccc(CO[C@H]2CO[C@H]3[C@@H]2OC[C@H]3OCc2ccccc2)cc1`, the growth is 88.4%.

Take `COc1c(B(O)O)cccc1-c1nc2c(F)cc3n[nH]c(C)c3c2c2c1CCCC2`: the growth is 6.65% (active).

Take `Nc1c(C(=O)Nc2cccc3ccccc23)sc2nc3c(cc12)C(=O)CCC3`: the growth is 3.95% (active).

With `O=C(Nc1ccc(Cl)cc1)Nc1ccc(Cl)c(Cl)c1`, the growth was -23.6% (active).

Consider `Oc1ccc(-c2cnc(-c3ccccc3)[nH]2)c(O)c1`, for which the growth is 101%.

Turning to `Nc1c(C(=O)Nc2ccncc2)sc2nc3c(cc12)CCCCCC3`, the growth is 67.1%.

With `Cc1ccccc1N=C(c1ccccc1)C1C(=O)c2ccccc2C1=O`, the growth is 78.5%.

As to `O=C(N/N=C1\c2ccccc2-c2cccc(C(=O)O)c21)c1ccc(O)cc1`, the growth is 103%.

In the case of `Cc1c(C(=O)/C=C/c2csc3ccccc23)[n+](=O)c2ccccc2n1[O-]`, the growth is 67.7%.

Take `Nc1ccc(-c2cc3c(Nc4ccc(OCc5cccc(F)c5)c(Cl)c4)ncnc3s2)cc1`: the growth is 48.3%.

Turning to `COc1cccc(-c2nc3occn3c2-c2ccnc(NCCCNS(=O)(=O)c3cccc(F)c3)n2)c1`, the growth was 112%.

Turning to `COc1cc2nc(N3CCC[C@@H](NC4=CC(=O)c5ccccc5C4=O)C3)nc(N)c2cc1OC`, the growth was -60.3% (active).

For `N#Cc1c(-c2ccc(Cl)cc2)cc(-c2cc3ccccc3o2)nc1SCC(=O)c1ccc(Cl)cc1`, the growth is 123%.

Turning to `CCCCCCCC[Si](OCC)(OCC)OCC`, the growth was 94.3%.

Regarding `O=C1C(Cl)=C(Oc2ccccc2)C(=O)c2ccccc21`, the growth is 76%.

For the molecule `Cc1cc2c(O)c(-c3cc(Cl)ccc3Cl)c3sc(=O)oc3c2cc1C`, the growth is 64.1%.

With `O=C(/C=C/C=C/c1ccc2c(c1)OCO2)N1CCCCC1`, the growth is 100% and 93.4%.

Turning to `CCc1cccc2c3c(sc12)C(c1ccc(F)cc1)C(C#N)=C(N)O3` (stereo not given), the growth was 1.86% (active).

Regarding `COc1nc2c(cc1S(=O)(=O)c1ccccc1)CCc1c-2cnn1-c1cccc(Cl)c1`, the growth is 65.2%.

For the molecule `C#Cc1cccc(Nc2ncnc3cc(OC)c(OCCCCCCC(=O)NO)cc23)c1`, the growth was 2.38% (active).

On to `N#CC1=C(/N=C/c2ccccc2)Oc2c(ccc3ccccc23)C1c1ccccc1` (stereo not given), for which the growth is 0.269% (active).

With `CN(C)CC(=O)Nc1ccc2ncnc(Nc3ccc(Oc4cccc(C(F)(F)F)c4)c(Cl)c3)c2c1`, the growth is 2.72% (active).

Regarding `CN(C)c1ccc(-c2c(C#N)c(N)nn2C(=O)c2ccc(NC(=O)c3ccccn3)cc2)cc1`, the growth was 96.5%.

Take `CCOC(=O)c1cc(C(=O)c2ccc(OC)c(OC)c2)n2ccncc12`: the growth was 92%.

Turning to `O=C(O)/C=C/C=C/c1ccccc1`, the growth is 106% and 112%.

With `CC(=O)Nc1cccc2c1CCCC2`, the growth is 89.5% and 105%.

On to `COc1ccc(-c2nc3c(c(-c4ccccc4)nn3-c3ccccc3)c(-c3ccc(N4CCOCC4)cc3)c2C#N)cc1`, for which the growth was 101%.

On to `O=C(OCC1CC2(Cl)C(Cl)=C(Cl)C1(Cl)C2(Cl)Cl)C1C(C(=O)OCC2CC3(Cl)C(Cl)=C(Cl)C2(Cl)C3(Cl)Cl)C2(Cl)C(Cl)=C(Cl)C1(Cl)C2(Cl)Cl` (stereo not given), for which the growth was 89.3%.

Regarding `O=[N+]([O-])c1ccc(NC2CCCCC2)nc1`, the growth is 110%.

`CCCCNCCC(O)c1cc2ccc(C(F)(F)F)cc2c2cc(C(F)(F)F)ccc12` (stereo not given): the growth is -62.1% (active).

In the case of `CC(C)c1c(C(=O)Nc2ccccc2)c(-c2ccccc2)c(-c2ccc(F)cc2)n1CC[C@@H]1CC=CC(=O)O1`, the growth is -27.9% (active).

As for `Oc1ccc(/C=N/Nc2nnc(N/N=C/c3ccc(O)cc3O)c3ccccc23)c(O)c1`, the growth was -62.2% (active).
